Sampled rows, rich in hits. Any-hit rate of the full collection: about 4.2%.
Mtb FBA inh: Mtb FBA enzyme inhibitors, primary screen, biochemical, fluorescence, strain H37Rv; AID 588726, 2011; inhibition, % at 1 µM; purified M. tuberculosis FBA, fluorescence read-out; Fructose-bisphosphate aldolase (Mycobacterium tuberculosis (strain ATCC 25618 / H37Rv)), …; 360,000 compounds, 2.3% hits;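 also: 0% = vehicle and 100% = reference inhibitor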
Target sequence (P9WQA3 whole entry, looked up): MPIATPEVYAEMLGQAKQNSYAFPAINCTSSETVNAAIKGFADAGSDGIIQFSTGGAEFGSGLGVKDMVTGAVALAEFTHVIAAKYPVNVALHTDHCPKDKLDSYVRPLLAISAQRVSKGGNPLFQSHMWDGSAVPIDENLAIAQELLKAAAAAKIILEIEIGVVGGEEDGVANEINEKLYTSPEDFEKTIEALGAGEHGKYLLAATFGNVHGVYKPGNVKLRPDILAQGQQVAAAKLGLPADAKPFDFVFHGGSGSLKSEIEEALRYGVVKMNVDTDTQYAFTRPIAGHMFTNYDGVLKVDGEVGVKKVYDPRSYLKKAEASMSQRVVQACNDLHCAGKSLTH
CCHFV vOTU inh: CCHFV vOTU protease inhibitors, primary screen, biochemical, Pep-AMC substrate, fluorescence; Crimean-Congo hemorrhagic fever virus L polyprotein viral ovarian tumor (vOTU) protease …; inhibition, % at 11.5 µM; 370,000 compounds, 0.55% hits; in the data active = inhibition above about 30%; also: 0% = vehicle wells with enzyme and 100% = no enzyme wells
GDH-TPI counter-1: GDH-TPI coupling enzyme inhibitors, primary screen, artefact control for M. tuberculosis FBA inhibitor project, biochemical, absorbance, full deck | inhibition, % at 4.8 µM | 360,000 compounds, 1.2% hits | GDH-TPI coupled enzyme counterscreen, NADH absorbance; in the data active = inhibition above about 30%;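 also: 0% = DMSO wells and 100% = wells lacking the enzyme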
RecA intein inh: Mtb RecA intein splicing inhibitors, primary screen, biochemical, fluorescence, HTS. cell-free RecA intein splicing. inhibition, % (test concentration not listed). 290,000 compounds, 0.75% hits; in the data active = inhibition above about 30%;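 also: 0% = vehicle wells and 100% = reference inhibitor control wells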
Mtb FBA confirm: M. tuberculosis aldolase blockers, biochemical, fluorescence, strain H37Rv, confirmation | shares compounds with Mtb FBA inh | purified M. tuberculosis FBA, fluorescence read-out | inhibition, % at 1 µM | 5,600 compounds, 78% hits | AID 651616, 2012;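 also: 0% = vehicle wells and 100% = reference inhibitor wells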
GDH-TPI counter-2: GDH-TPI coupling enzyme inhibitors, artefact control for M. tuberculosis FBA inhibitor project, biochemical, fluorescence, high throughput; 5,600 compounds, 81% hits; GDH-TPI coupled enzyme counterscreen; AID 652141, 2013; inhibition, % at 1 µM; shares compounds with Mtb FBA inh; in the data active = inhibition above about 10%
* marks the source's active call; other numbers are inactive results; i = inactive; . = no result shown; + = active, no number. Rule as the data show it, unless noted: active = inhibition above about 27%; inactive = the rest.

SMILES	Mtb FBA inh	CCHFV vOTU inh	GDH-TPI counter-1	RecA intein inh	Mtb FBA confirm	GDH-TPI counter-2
Cc1cc(C)c2nc(-c3ccccn3)cc(C(=O)NCCc3ccc(S(N)(=O)=O)cc3)c2c1	38.9*	-12.1	5.0	6.2	164.5*	133.0*
O=C(NCc1cccnc1)c1ccc(-c2cc3ccccc3oc2=O)cc1	53.6*	-23.0	16.4	-0.1	2.6	1.0
COc1ccc(CCn2c(-c3ccco3)nc3nc4ccccc4nc32)cc1	2.6	8.2	20.9	1.1	.	.
COc1ccc(C(=O)Nc2ccc(N3CCCCCC3)cc2)cc1S(=O)(=O)N1CCOCC1	1.4	4.6	4.9	.	.	.
CN1CCCC1CCNc1ccc2oc3ccccc3c(=O)c2c1 (stereo not given)	.	10.0	.	-5.3	.	.
CN(C)C(=O)COc1ccc2c3c(c(=O)oc2c1)CCCC3	61.5*	-28.8	14.7	0.4	107.3*	83.5*
O=c1[nH]c2cc3c(cc2cc1CN(Cc1nnnn1CC1CCCO1)C1CCCCC1)OCO3 (stereo not given)	56.8*	-25.0	6.6	-151.6	+	+
CCOC(=O)N1CCN(C(=O)COc2ccc3c(c2)C(=O)CC2(CCN(C(C)=O)CC2)O3)CC1	63.4*	-103.9	9.6	-17.4	138.8*	120.5*
CN1CCN(C2=C(NS(=O)(=O)c3ccccc3)C(=O)c3ccccc3C2=O)CC1	-5.5	.	-7.0	4.9	.	.
CN1CCN(c2ccc(-c3ccc4ccccc4n3)cc2)CC1	7.8	1.1	16.4	-2.9	.	.
Cc1cc(NC(=O)CCC(=O)N(CC(=O)NCC2CCCO2)c2cccc(C)c2C)no1 (stereo not given)	-4.7	-6.2	-5.2	-1.2	.	.
c1cncc(CNc2cccc(-c3nc4ccccc4[nH]3)c2)c1	47.8*	-25.2	7.8	2.0	0.2	-3.2
CCOc1ccc2[nH]c(=O)c(C(c3nnnn3CC3CCCO3)N3CCc4ccccc4C3)cc2c1 (stereo not given)	14.8	-13.6	11.6	.	.	.
CC(OC(=O)c1ccccc1NCCO)C(=O)Nc1ccc(S(=O)(=O)N2CCOCC2)cc1 (stereo not given)	57.3*	-72.7	1.4	-6.4	58.0*	53.7*
COc1cccc(-c2ccc(C#N)c(OC(=O)c3ccc(Cl)cc3)n2)c1	95.1*	-51.5	21.3	-2.8	135.3*	106.1*
O=C(Nc1ccc2c(c1)nc1n2CCN(Cc2ccccc2)C1)NC1CCCCC1	80.0*	-39.4	8.1	13.1	16.1	11.0*
CC(Cc1ccco1)NC(=O)c1cccc(S(=O)(=O)N(C)C)c1 (stereo not given)	0.3	-1.7	-14.1	1.2	.	.
COc1cc(C)c(Cl)cc1S(=O)(=O)NCc1ccccn1	1.9	-7.3	-0.8	.	.	.
CN(CC(=O)Nc1ccc(F)cc1)C(=O)COC(=O)c1ccc(-c2ccccc2)cc1	1.4	-3.5	13.2	-0.7	.	.
O=C(/C=C/c1ccc(Cl)c(C(F)(F)F)c1)N1CCN(c2ccccn2)CC1	93.3*	10.0	5.0	3.1	143.1*	129.5*
N#Cc1ccc(-c2csc(NC(=O)C3CC3)n2)cc1	50.2*	-1.7	4.7	-2.2	91.1*	70.8*
COc1ccc(-c2nc(NC(=O)CSc3nnc(C)s3)ns2)cc1	41.2*	.	10.2	1.3	4.5	-3.9
CCOC(=O)c1csc(NC(=O)C2CCCN(S(=O)(=O)c3ccc([N+](=O)[O-])cc3)C2)n1 (stereo not given)	.	0.9	.	.	.	.
Cc1ccc(S(=O)(=O)NNC(=O)c2ccccc2-n2cccc2)cc1	31.6*	-4.4	4.1	-5.4	57.4*	51.9*
Cc1ccn2c(=O)c(NC(=O)c3cccs3)c(C)nc2c1	3.9	2.4	22.1	-5.3	.	.
SMILES	Mtb FBA inh	CCHFV vOTU inh	GDH-TPI counter-1	RecA intein inh	Mtb FBA confirm	GDH-TPI counter-2
CS(=O)(=O)Cc1cc(Sc2ccccc2)nc(-c2ccncc2)n1	33.9*	-4.5	1.9	2.0	8.3	-3.8
CCCCC1OC23CCCCC2C(C#N)(C(=N)O3)C1(C#N)C#N (stereo not given)	42.3*	-120.7	-11.2	-269.6	-2.3	2.8
CC(Oc1ccc2c3c(c(=O)oc2c1)CCC3)C(=O)NC1CCN(Cc2ccccc2)CC1 (stereo not given)	21.7	8.3	9.6	-1.1	.	.
O=C(NCc1cccnc1)c1ccc2c(c1)N(Cc1ccccc1)CCS2	75.5*	-63.5	3.4	-1.6	162.9*	124.5*
COCCOC(=O)C1=C(C)NC2(O)c3ccccc3C(=O)C12O (stereo not given)	-1.8	3.5	-7.6	12.0	.	.
COc1ccc2[nH]c(-c3ccc(C)cc3)cc(=O)c2c1	44.2*	.	17.5	-8.8	+	165.2*
CC(C)(C)OC(=O)N/N=C\C=C\c1ccc2c(c1)OCO2	-1.0	0.9	26.1	.	.	.
NC(=O)c1ccccc1Br	-0.1	-5.2	9.7	-5.3	.	.
CCn1c(SCC(=O)N2CCCCC2)nc2c(c1=O)SCC2	3.0	-2.0	6.4	-0.6	.	.
CCN(C(=S)Nc1cccc2ccccc12)c1ccccc1	29.6*	-34.6	13.3	.	57.8*	42.6*
O=C(COc1ccc2c3c(c(=O)oc2c1)CCCC3)NCCCn1ccnc1	28.9*	3.9	5.9	-1.6	+	194.0*
COCCN(CCOC)Cc1cc(=O)oc2ccc3ccccc3c12	4.9	-13.2	.	.	.	.
COc1cc(C(=O)NCCNc2nc3ccc(C)cc3cc2C#N)cc(OC)c1OC	39.0*	-10.5	4.6	-14.1	94.2*	79.6*
O=C(Nc1cc(S(=O)(=O)N2CCCCC2)ccc1Cl)c1ccccc1NS(=O)(=O)c1ccc(F)cc1	32.9*	13.7	8.3	1.6	-7.1	-6.0
Cc1ccc2oc(-c3ccc(NC(=O)c4ccc5c(c4)OCO5)cc3)nc2c1	8.6	-10.6	-5.0	-5.3	.	.
COC(=O)c1cc(COc2ccc3c(c2)oc(=O)c2ccccc23)c(C)o1	32.4*	2.5	6.1	-2.5	106.7*	80.5*
O=C(Cc1ccc(NC(=O)C2CCCN(C(=O)C3CCCC3)C2)cc1)Nc1cccc(C(=O)N2CCCCC2)c1 (stereo not given)	-0.8	-5.4	4.2	.	.	.
C[C@@H]1CCN(C2CC2)S(=O)(=O)c2ccc(N3CC[C@@H](N(C)C)C3)cc2O1	.	-6.2	.	.	.	.
COc1ccc(C(=O)N/N=C/c2ccc(OC)c(COc3ccc(F)cc3)c2)cc1	-1.5	-1.7	28.4	-0.7	.	.
OCCCNc1ncnc2sc3c(c12)CCN(Cc1ccccc1)C3	71.8*	-135.4	10.9	-17.7	76.2*	61.9*
COc1ccc(/C=C\c2cc(OC)c(OC)cc2CC[N+](C)(C)C)cc1OC	33.5*	-11.5	20.8	0.4	0.3	-2.6
CCOC(=O)c1cnc2ccc(C)cn2c1=O	64.8*	-106.1	9.1	.	18.0	6.3
CC(C)=CCCC(C)c1cc(C(=O)NCCc2ccc(O)cc2)c(N)s1 (stereo not given)	.	16.3	.	.	.	.

Source: PubChem (several laboratories)
